The full data set covers some 7,900 targets. This sample favours those with a hit. About 0.6% of all pairs of compound and target were hits. Values without a mark were called inactive.
Key:
Assay in all cases: log2 fold change, soluble protein after heating vs DMSO (PISA); higher = thermal stabilisation; K562 cells, 10 uM, 30 min; active = over 0.2 and 3.5 SD of the protein, either way, in both replicates (recomputed)
[1] = compound: CS(=O)(=O)c1ccc(-c2cnc(N)c(C(=O)Nc3ccccc3)n2)cc1
Method in brief: (§1)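 K562 cells at 2×10^6 cells/mL were treated with 10 μM compound for 30 min. Aliquots were heated for 3 min across 48°C-58°C, pooled, and extracted in PBS with 0.5% NP-40 at 4°C; soluble protein was the supernatant after 21,000xg for 90 min. Soluble protein was quantified by TMTpro 16plex LC-MS/MS with channel sums equalised, and reported as log2 fold change in thermal stability against DMSO controls, with values from duplicates.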

crizotinib = compound: C[C@@H](Oc1cc(-c2cnn(C3CCNCC3)c2)cnc1N)c1c(Cl)ccc(F)c1Cl [crizotinib]
Method in brief: as §1

[2] = compound: C[C@@H]1COCCN1C2=NC(=NC(=C2)C3(CC3)S(=O)(=O)C)C4=C5C=CNC5=CC=C4
Method in brief: as §1

[3] = compound: C[C@H](C1=CC=C(C=C1)C(=O)NC2=C3C=CNC3=NC=C2)N
Method in brief: as §1

duvelisib = compound: C[C@H](Nc1ncnc2nc[nH]c12)c1cc2cccc(Cl)c2c(=O)n1-c1ccccc1 [duvelisib]
Method in brief: as §1

gandotinib = compound: Cc1cc(Nc2cc(CN3CCOCC3)c3nc(C)c(Cc4ccc(Cl)cc4F)n3n2)n[nH]1 [gandotinib]
Method in brief: as §1

tozasertib = compound: Cc1cc(Nc2cc(N3CCN(C)CC3)nc(Sc3ccc(NC(=O)C4CC4)cc3)n2)n[nH]1 [tozasertib]
Method in brief: as §1

[4] = compound: Cc1cc(SCc2sc(-c3ccc(C(F)(F)F)cc3)nc2C)ccc1OCC(=O)O
Method in brief: as §1

doramapimod = compound: Cc1ccc(-n2nc(C(C)(C)C)cc2NC(=O)Nc2ccc(OCCN3CCOCC3)c3ccccc23)cc1 [doramapimod]
Method in brief: as §1

ispinesib = compound: Cc1ccc(C(=O)N(CCCN)[C@@H](c2nc3cc(Cl)ccc3c(=O)n2Cc2ccccc2)C(C)C)cc1 [ispinesib]
Method in brief: as §1

Sequence of UniProt Q10471 (Q10471 whole entry, looked up): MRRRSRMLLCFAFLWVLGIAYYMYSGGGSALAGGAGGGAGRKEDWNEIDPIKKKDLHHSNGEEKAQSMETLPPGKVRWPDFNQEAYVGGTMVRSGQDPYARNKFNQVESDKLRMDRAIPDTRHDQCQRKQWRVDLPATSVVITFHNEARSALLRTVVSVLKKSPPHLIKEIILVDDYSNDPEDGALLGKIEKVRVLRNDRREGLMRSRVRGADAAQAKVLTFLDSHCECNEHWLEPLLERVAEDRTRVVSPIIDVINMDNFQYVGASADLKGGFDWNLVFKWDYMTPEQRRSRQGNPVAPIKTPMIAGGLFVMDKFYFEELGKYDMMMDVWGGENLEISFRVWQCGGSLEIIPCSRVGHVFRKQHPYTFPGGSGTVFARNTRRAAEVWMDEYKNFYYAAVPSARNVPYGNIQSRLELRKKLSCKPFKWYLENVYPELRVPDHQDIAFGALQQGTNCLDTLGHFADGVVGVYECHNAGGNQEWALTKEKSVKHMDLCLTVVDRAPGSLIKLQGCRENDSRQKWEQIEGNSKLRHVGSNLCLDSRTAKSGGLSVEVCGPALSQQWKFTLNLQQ
Sequence of UniProt Q92947 (Q92947 whole entry, looked up): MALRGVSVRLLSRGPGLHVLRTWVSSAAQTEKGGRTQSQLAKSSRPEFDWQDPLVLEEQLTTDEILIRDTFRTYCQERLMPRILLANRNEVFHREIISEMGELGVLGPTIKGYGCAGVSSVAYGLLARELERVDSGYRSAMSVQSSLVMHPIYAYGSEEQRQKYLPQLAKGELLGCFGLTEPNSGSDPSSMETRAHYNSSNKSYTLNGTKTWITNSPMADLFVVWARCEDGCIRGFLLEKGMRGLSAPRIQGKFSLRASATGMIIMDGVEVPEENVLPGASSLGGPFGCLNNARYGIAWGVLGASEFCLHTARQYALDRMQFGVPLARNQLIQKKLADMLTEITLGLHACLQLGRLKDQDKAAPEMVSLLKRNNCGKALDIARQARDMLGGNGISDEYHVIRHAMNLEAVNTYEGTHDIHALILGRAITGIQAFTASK
Sequence of UniProt Q86VQ1 (Q86VQ1 whole entry, looked up): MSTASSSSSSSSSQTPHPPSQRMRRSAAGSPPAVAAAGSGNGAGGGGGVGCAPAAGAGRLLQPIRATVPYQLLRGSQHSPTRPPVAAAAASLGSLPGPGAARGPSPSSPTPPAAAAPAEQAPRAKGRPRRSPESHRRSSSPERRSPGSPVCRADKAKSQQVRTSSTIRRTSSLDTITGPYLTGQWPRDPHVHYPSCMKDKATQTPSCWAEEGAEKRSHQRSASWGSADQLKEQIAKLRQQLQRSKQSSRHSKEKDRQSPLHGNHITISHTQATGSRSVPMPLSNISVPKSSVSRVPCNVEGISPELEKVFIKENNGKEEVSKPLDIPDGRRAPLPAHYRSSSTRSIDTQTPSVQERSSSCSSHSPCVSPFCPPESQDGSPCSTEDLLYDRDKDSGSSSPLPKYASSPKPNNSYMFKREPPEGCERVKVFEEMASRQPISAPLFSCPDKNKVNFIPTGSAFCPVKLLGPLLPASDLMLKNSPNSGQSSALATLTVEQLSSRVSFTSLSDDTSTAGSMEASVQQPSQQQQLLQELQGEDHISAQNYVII
Sequence of UniProt P0CL80 (P0CL80 whole entry, looked up): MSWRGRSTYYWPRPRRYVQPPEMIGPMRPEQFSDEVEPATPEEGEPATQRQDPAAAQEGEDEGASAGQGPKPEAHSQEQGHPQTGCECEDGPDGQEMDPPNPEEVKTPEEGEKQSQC
Sequence of UniProt P78417 (P78417 whole entry, looked up): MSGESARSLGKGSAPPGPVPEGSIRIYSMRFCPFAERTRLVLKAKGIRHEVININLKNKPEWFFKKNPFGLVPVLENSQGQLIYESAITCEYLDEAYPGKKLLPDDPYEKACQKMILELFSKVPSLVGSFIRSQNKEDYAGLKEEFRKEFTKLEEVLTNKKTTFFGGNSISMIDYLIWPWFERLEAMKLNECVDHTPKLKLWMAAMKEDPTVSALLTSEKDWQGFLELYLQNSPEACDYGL
Sequence of UniProt Q96LB3 (Q96LB3 whole entry, looked up): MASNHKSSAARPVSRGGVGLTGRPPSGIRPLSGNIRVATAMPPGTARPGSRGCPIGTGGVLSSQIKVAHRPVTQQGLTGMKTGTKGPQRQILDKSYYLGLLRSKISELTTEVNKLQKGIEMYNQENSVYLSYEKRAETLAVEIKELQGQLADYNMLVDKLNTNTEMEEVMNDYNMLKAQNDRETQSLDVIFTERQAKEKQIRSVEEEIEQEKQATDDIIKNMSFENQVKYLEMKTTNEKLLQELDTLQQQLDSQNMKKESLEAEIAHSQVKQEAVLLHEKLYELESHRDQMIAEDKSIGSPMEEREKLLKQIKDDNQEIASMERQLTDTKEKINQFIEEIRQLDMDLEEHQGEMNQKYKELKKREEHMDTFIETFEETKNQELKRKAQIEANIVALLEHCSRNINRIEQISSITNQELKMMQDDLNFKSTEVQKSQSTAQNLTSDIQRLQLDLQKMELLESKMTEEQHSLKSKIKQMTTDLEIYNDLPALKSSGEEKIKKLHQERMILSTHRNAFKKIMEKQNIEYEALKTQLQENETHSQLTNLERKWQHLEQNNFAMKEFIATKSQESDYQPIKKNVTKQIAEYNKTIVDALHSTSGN
Sequence of UniProt P55084 (P55084 whole entry, looked up): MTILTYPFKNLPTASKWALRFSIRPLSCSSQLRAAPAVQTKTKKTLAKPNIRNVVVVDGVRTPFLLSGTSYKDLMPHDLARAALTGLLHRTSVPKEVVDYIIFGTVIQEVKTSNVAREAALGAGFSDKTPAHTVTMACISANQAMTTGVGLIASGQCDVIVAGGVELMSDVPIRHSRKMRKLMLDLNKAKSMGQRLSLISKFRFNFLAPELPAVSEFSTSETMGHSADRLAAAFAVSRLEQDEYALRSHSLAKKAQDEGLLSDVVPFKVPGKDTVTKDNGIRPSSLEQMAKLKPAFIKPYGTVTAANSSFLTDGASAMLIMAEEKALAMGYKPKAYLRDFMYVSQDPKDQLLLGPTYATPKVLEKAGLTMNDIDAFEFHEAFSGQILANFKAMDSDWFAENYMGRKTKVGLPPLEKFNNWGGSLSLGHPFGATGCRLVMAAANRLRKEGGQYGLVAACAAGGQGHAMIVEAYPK
Sequence of UniProt P60520 (P60520 whole entry, looked up): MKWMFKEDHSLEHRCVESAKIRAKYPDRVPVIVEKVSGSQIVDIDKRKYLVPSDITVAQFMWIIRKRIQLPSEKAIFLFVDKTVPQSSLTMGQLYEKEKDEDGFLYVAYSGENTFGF
Sequence of UniProt O76003 (O76003 whole entry, looked up): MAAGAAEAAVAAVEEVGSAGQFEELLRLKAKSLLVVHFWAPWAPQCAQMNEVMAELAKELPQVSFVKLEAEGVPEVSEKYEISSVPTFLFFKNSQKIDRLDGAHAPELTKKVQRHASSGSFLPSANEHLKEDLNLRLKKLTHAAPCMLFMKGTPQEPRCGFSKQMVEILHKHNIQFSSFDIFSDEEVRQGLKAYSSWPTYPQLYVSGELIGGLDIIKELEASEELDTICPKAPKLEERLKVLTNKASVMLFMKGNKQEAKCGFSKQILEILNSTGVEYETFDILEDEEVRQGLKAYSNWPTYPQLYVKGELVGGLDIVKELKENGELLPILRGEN
Sequence of UniProt Q9UQC2 (Q9UQC2 whole entry, looked up): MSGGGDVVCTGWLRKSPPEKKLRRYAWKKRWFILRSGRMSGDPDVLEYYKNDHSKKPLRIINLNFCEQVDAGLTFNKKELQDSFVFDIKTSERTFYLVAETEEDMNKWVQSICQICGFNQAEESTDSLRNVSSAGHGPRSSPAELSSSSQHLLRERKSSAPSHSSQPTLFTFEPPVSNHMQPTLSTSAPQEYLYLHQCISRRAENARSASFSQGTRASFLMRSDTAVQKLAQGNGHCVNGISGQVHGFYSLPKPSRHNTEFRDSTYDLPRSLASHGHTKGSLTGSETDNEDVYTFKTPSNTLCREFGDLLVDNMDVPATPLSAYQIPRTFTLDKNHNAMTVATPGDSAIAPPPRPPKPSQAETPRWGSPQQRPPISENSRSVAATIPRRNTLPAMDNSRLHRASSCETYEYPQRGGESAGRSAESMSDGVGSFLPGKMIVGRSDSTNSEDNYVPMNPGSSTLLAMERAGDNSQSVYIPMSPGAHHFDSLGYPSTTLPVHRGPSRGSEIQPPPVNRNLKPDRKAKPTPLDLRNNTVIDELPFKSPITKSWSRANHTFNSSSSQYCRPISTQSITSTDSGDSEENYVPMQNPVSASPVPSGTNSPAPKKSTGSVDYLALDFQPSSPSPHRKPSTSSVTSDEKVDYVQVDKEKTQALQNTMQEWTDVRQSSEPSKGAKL
Sequence of UniProt Q53R41 (Q53R41 whole entry, looked up): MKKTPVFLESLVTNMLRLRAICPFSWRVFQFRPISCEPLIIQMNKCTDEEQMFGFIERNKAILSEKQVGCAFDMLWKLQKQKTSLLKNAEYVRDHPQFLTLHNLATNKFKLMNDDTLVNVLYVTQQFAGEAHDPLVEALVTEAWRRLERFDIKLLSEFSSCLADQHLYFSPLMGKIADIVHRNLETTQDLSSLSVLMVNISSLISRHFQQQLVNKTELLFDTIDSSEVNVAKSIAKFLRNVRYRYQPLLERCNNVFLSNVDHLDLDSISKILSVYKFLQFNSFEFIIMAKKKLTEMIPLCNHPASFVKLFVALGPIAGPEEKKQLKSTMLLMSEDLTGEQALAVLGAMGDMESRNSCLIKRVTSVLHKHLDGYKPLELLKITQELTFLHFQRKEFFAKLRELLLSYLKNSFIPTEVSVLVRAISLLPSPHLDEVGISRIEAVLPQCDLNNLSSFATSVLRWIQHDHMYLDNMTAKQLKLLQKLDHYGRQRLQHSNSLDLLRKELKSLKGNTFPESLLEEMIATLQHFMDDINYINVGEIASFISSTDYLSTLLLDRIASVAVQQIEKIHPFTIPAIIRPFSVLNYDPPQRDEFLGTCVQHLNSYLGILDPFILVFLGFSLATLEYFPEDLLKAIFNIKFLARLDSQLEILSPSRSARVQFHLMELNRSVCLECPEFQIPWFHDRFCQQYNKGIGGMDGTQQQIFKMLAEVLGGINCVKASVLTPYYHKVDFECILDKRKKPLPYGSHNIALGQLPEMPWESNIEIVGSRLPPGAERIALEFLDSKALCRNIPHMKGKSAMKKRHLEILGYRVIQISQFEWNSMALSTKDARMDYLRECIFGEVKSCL

Target | log2 fold change [1] | log2 fold change (crizotinib) | log2 fold change [2] | log2 fold change [3] | log2 fold change (duvelisib) | log2 fold change (gandotinib) | log2 fold change (tozasertib) | log2 fold change [4] | log2 fold change (doramapimod) | log2 fold change (ispinesib)
IFRD2 isoform 2 (UniProt Q12894) | 0.352 | -0.047 | 0.396 | -0.035 | 0.024 | 0.155 | -0.123 | -0.059 | 0.052 | 0.089
FERMT3 (UniProt Q86UX7) | 0.038 | -0.091 | 0.02 | -0.04 | 0.005 | -0.064 | 0.022 | 0.057 | 0.001 | -0.04
GLRX3 (UniProt O76003) | 0.03 | 0.098 | 0.06 | -0.068 | 0.043 | -0.094 | 0.077 | 0.041 | -0.075 | 0.068
HP1BP3 (UniProt Q5SSJ5) | 0.002 | -0.121 | -0.013 | 0.163 | -0.097 | 0.039 | -0.011 | 0.121 | 0.035 | -0.079
FASTKD1 (UniProt Q53R41) | 0.097 | 0.001 | 0.097 | -0.027 | 0.035 | -0.284 | -0.253 | 0.12 | 0.037 | -0.013
GBF1 (UniProt Q92538) | -0.032 | -0.131 | 0.023 | 0.08 | -0.028 | -0.197 | 0.039 | 0.041 | 0.059 | 0.012
GALNT2 (UniProt Q10471) | 0.056 | -0.005 | 0.093 | -0.015 | 0.05 | -0.024 | -0.065 | 0.022 | -0.001 | 0.034
GLB1 (UniProt P16278) | 0.024 | -0.221 (active) | -0.074 | 0.007 | -0.022 | 0 | 0.036 | -0.004 | 0.013 | -0.255 (active)
GSTM4 (UniProt Q03013) | -0.181 | -0.006 | 0.004 | 0.054 | 0.101 | -0.028 | -0.068 | 0.035 | -0.037 | -0.012
GSTO1 (UniProt P78417) | 0.047 | 0 | 0.013 | -0.072 | 0.064 | -0.017 | -0.01 | 0 | -0.02 | 0.036
GNL1 (UniProt P36915) | 0.051 | -0.014 | 0.162 | -0.011 | 0.013 | 0.028 | -0.014 | 0.052 | -0.019 | 0.087
GTF3C4 (UniProt Q9UKN8) | -0.011 | 0.078 | 0.04 | -0.015 | 0.035 | -0.05 | 0.059 | -0.063 | -0.019 | 0.06
FBL (UniProt P22087) | -0.054 | 0.075 | -0.266 | 0.379 | -0.084 | 0.124 | -0.043 | -0.01 | 0.279 | 0.097
HNRNPUL1 (UniProt Q9BUJ2) | 0.007 | -0.023 | -0.016 | 0.147 | -0.036 | 0.049 | 0.039 | 0.085 | -0.025 | -0.019
GAB2 (UniProt Q9UQC2) | -0.084 | -0.899 (active) | -0.361 | 0.033 | -0.836 (active) | -0.071 | -0.34 | 0.181 | 0.118 | -0.511
GCDH (UniProt Q92947) | 0.004 | 0.058 | 0.112 | -0.032 | 0.098 | 0.076 | -0.107 | -0.021 | -0.012 | 0.041
HNRNPH2 (UniProt P55795) | 0.029 | -0.171 | 0.096 | -0.023 | 0.054 | 0.06 | 0.113 | 0.177 | -0.024 | -0.159
GTF2E1 (UniProt P29083) | 0.008 | 0.02 | 0.118 | -0.088 | 0.035 | -0.011 | 0.046 | 0.059 | -0.03 | -0.028
HIC2 (UniProt Q96JB3) | -0.037 | 0.067 | -0.079 | 0.043 | -0.103 | 0.088 | 0.121 | 0.011 | 0.121 | -0.061
GLCCI1 (UniProt Q86VQ1) | -0.008 | 0.045 | 0.024 | 0.026 | 0.023 | 0.079 | 0.009 | 0.044 | -0.032 | 0.239
FBXO6 (UniProt Q9NRD1) | 0.035 | 0.475 (active) | 0.052 | -0.082 | 0.04 | 0.088 | 0.036 | 0.036 | -0.049 | 0.39 (active)
GLA (UniProt P06280) | -0.033 | -0.205 | -0.019 | 0.018 | -0.027 | -0.066 | -0.03 | 0.034 | -0.036 | -0.148
IFT74 (UniProt Q96LB3) | 0.21 | -0.04 | 0.014 | 0.088 | 0.068 | -0.02 | -0.136 | -0.094 | 0.095 | -0.133
FIZ1 (UniProt Q96SL8) | -0.05 | 0.018 | -0.354 | 0.074 | -0.251 | 0.024 |  | 0.017 | 0.044 | 
HPCAL1 (UniProt P37235) | 0.015 | 0.011 | 0.08 | -0.047 | 0.032 | -0.033 | 0.024 | -0.014 | -0.027 | -0.054
GABARAPL2 (UniProt P60520) | 0.081 | -0.178 | 0.036 | 0.006 | 0.053 | 0.039 | 0.031 | 0.005 | -0.073 | -0.151
GAGE12F (UniProt P0CL80) | 0.019 | 0.034 | 0.092 | 0.081 | 0.039 | 0.072 | 0.006 | 0.03 | 0.043 | 0.009
FIBP (UniProt O43427) | 0.022 | -0.043 | 0.257 | 0.118 | 0.041 | -0.094 | -0.144 | 0.02 | -0.048 | -0.052
GCC2 (UniProt Q8IWJ2) | 0.04 | -0.01 | -0.104 | 0.246 | -0.007 | 0.081 | 0.113 | 0.048 | 0.136 | -0.173
HADHB (UniProt P55084) | -0.087 | 0.109 | 0.099 | -0.023 | 0.229 | 0.083 | -0.112 | 0.138 | 0.167 | 0.199

Source: the supplement of paper PMC10849652
